# Assay results reported in PubChem BioAssay (EPA / NIEHS).
# Inconclusive results are not listed. The source made the active and inactive calls. How the source made its calls: active means hit-call score of the fitted dose curve at least 0.9, where 1 is the maximum; inconclusive means response in the unintended direction; inactive means score below 0.9.
# Tested on: not listed separately
# Assay: TOX21_p53_BLA_p4_viability: Viability Assessment in the Tox21 HCT-116 p53 Agonism Beta-lactamase Assay, Phase 4 (AID 2283597);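 further: hits lower the luminescence signal meaning cytotoxicity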
# Method in brief: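 Readout: ATP luminescence (CellTiter-Glo), measured 30 min after reagent addition at RT. The reagent followed a 2 h CCF4-AM incubation, and the cells had been exposed to compound for 16 h at 37C.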
row,Compound,outcome
1,C[N+](C)(C)CC[N+]1(C)Cc2c(Cl)c(Cl)c(Cl)c(Cl)c2C1,inactive
2,BrCCCCCBr,inactive
3,CC(C)Cc1nccs1,inactive
4,CN1CCCN=C1/C=C/c1cccs1,inactive
5,Cc1ncc(CO)c(C=O)c1O,inactive
6,O=C(O)c1c(Cl)cccc1Cl,inactive
7,BrC/C=C/CBr,inactive
8,Nc1ncnc2c1ncn2[C@H]1CC[C@@H](CO)O1,inactive
9,O=C1c2ccccc2-c2ccccc21,inactive
10,CCOC(=O)[C@H](CCc1ccccc1)N[C@@H](C)C(=O)N1C(=O)N(C)C[C@H]1C(=O)O,inactive
11,O=C(O)CNCC(=O)O,inactive
12,O=[N+]([O-])c1ccccc1CCO,inactive
13,CCC(C)SSC(C)CC (stereo unspecified),inactive
14,CCCCN1C=CN(C)C1,inactive
15,Cc1nc2n(c(=O)c1CCN1CCC(c3noc4cc(F)ccc34)CC1)CCC[C@H]2O,inactive
16,ClC/C=C/CCl,inactive
17,Cc1cc(C(=O)O)ccc1[N+](=O)[O-],inactive
18,Nc1nc(/C(=C/CC(=O)O)C(=O)N[C@@H]2C(=O)N3C(C(=O)O)=CCS[C@H]23)cs1,inactive
19,O.O=C([O-])CC([S-])C(=O)[O-].[Au+].[Na+].[Na+] (stereo unspecified),inactive
20,CC(=O)c1ccc2c(c1)N(CCCN(C)C)c1ccccc1S2,inactive
21,CC(C)(C)C(=O)CC(=O)C(C)(C)C,inactive
22,C1COC1,inactive
23,O=C(Nc1ccc(O)cc1)c1ccccc1O,inactive
24,SCCCCCCCCS,inactive

# Target: Cellular tumor antigen p53 (Homo sapiens) (UniProt P04637)
# Assay: TOX21_p53_BLA_p5_ratio: Tox21 HCT-116 p53 Agonism Beta-lactamase Assay, Ratio, Phase 5 (AID 2283599)
# Method in brief: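 HCT-116 cells carrying a p53-inducible beta-lactamase reporter were seeded at 4000 cells/well and dosed after 5 h with compound in DMSO (217-fold dilution). After 16 h at 37C, CCF4-AM substrate was added for 2 h, and the 460/530 nm emission ratio was scored as gain-of-signal versus DMSO.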
# Chain of Cellular tumor antigen p53 (Homo sapiens) (P04637 whole entry, looked up): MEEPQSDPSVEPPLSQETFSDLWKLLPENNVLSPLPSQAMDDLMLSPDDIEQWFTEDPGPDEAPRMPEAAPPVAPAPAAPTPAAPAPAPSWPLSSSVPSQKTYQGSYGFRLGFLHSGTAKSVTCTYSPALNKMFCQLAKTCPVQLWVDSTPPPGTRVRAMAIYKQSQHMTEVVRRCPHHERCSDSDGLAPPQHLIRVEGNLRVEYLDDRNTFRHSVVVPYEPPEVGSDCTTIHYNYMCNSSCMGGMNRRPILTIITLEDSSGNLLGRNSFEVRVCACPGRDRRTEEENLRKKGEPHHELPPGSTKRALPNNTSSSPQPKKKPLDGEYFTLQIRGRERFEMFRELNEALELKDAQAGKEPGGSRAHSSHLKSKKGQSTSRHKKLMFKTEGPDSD
row,Compound,outcome
1,C[N+](C)(C)CC[N+]1(C)Cc2c(Cl)c(Cl)c(Cl)c(Cl)c2C1,inactive
2,BrCCCCCBr,inactive
3,CC(C)Cc1nccs1,inactive
4,CCOC(=O)C1=C[C@@H](OC(CC)CC)[C@H](NC(C)=O)[C@@H](N)C1,inactive
5,O=C(O)C(=O)Cc1ccccc1,inactive
6,Cc1ncc(CO)c(C=O)c1O,inactive
7,O=C(O)c1c(Cl)cccc1Cl,inactive
8,O=S(=O)(Oc1ccc(Cl)cc1)c1ccccc1,inactive
9,BrC/C=C/CBr,inactive
10,Nc1ncnc2c1ncn2[C@H]1CC[C@@H](CO)O1,inactive
11,O=C1c2ccccc2-c2ccccc21,inactive
12,CCOC(=O)[C@H](CCc1ccccc1)N[C@@H](C)C(=O)N1C(=O)N(C)C[C@H]1C(=O)O,inactive
13,O=C(O)CNCC(=O)O,inactive
14,O=[N+]([O-])c1ccccc1CCO,inactive
15,CCC(C)SSC(C)CC (stereo unspecified),inactive
16,CCCCN1C=CN(C)C1,inactive
17,Cc1nc2n(c(=O)c1CCN1CCC(c3noc4cc(F)ccc34)CC1)CCC[C@H]2O,inactive
18,ClC/C=C/CCl,inactive
19,Cc1cc(C(=O)O)ccc1[N+](=O)[O-],inactive
20,C[N+]1(CCCCC[N+]2(C)CCCC2)CCCC1,inactive
21,COC(=O)C(c1ccccc1Cl)N1CCc2sccc2C1 (stereo unspecified),inactive
22,Nc1nc(/C(=C/CC(=O)O)C(=O)N[C@@H]2C(=O)N3C(C(=O)O)=CCS[C@H]23)cs1,inactive
23,O.O=C([O-])CC([S-])C(=O)[O-].[Au+].[Na+].[Na+] (stereo unspecified),inactive
24,Nc1cc(Cl)c(NC2=NCCN2)c(Cl)c1,inactive
25,CC(=O)c1ccc2c(c1)N(CCCN(C)C)c1ccccc1S2,inactive
26,CC(C)(C)C(=O)CC(=O)C(C)(C)C,inactive
27,C1COC1,inactive
28,SCCCCCCCCS,inactive

# Tested on: not listed separately
# Assay: TOX21_p53_BLA_p5_viability: Viability Assessment in the Tox21 HCT-116 p53 Agonism Beta-lactamase Assay, Phase 5 (AID 2283600)
# Method in brief: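 Workflow: seed 4000 cells per well, wait 5 h, add compounds (DMSO, 217-fold dilution), incubate 16 h, load CCF4-AM 2 h, add CellTiter-Glo, read luminescence after 30 min.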
row,Compound,outcome
1,CC1CCc2nccnc21 (stereo unspecified),inactive
2,C[N+](C)(C)CC[N+]1(C)Cc2c(Cl)c(Cl)c(Cl)c(Cl)c2C1,inactive
3,BrCCCCCBr,inactive
4,COc1ccc(C(=O)CCC(=O)O)c2ccccc12,inactive
5,Cc1ncc(CO)c(C=O)c1O,inactive
6,O=C(O)c1c(Cl)cccc1Cl,inactive
7,O=C(CCc1ccc(O)cc1)c1c(O)cc(O)cc1O,inactive
8,O=S(=O)(Oc1ccc(Cl)cc1)c1ccccc1,inactive
9,BrC/C=C/CBr,inactive
10,Nc1ncnc2c1ncn2[C@H]1CC[C@@H](CO)O1,inactive
11,COc1cc(N)c(Cl)cc1C(=O)NC1CCN(Cc2ccccc2)CC1,inactive
12,O=C(O)CN(CC(=O)O)CC1=CC2C(=CC1=O)Oc1cc(O)c(CN(CC(=O)O)CC(=O)O)cc1C21OC(=O)c2ccccc21 (stereo unspecified),inactive
13,CCC(C)[O-].CCC(C)[O-].CCOC(=O)/C=C(/C)[O-].[Al+3],inactive
14,CC(=O)Oc1cc2c(s1)CCN(C(C(=O)C1CC1)c1ccccc1F)C2 (stereo unspecified),inactive
15,CCOC(=O)[C@H](CCc1ccccc1)N[C@@H](C)C(=O)N1C(=O)N(C)C[C@H]1C(=O)O,inactive
16,O=C(O)CNCC(=O)O,inactive
17,O=[N+]([O-])c1ccccc1CCO,inactive
18,CCC(C)SSC(C)CC (stereo unspecified),inactive
19,CCCCN1C=CN(C)C1,inactive
20,Cc1nc2n(c(=O)c1CCN1CCC(c3noc4cc(F)ccc34)CC1)CCC[C@H]2O,inactive
21,ClC/C=C/CCl,inactive
22,COC(=O)C(c1ccccc1Cl)N1CCc2sccc2C1 (stereo unspecified),inactive
23,C=CC(=O)OCCCl,inactive
24,C1COC1,inactive
